This passage reports activation results from PubChem BioAssay AID1698 (The Scripps Research Institute Molecular Screening Center, 2009).

SMILES strings stand for the structures. The list shows a part of the results. Values without a mark were called inactive. Calls of active or inactive are those of the source.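 Rule for the calls: active = activation above the solvent-only control wells' mean plus 3 SD (cut at about 11% in these data); inactive = the rest.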

The target in the assay is Neuropeptide Y receptor type 2 (Homo sapiens) (UniProt P49146). The assay can be described thus: NPY-Y2 direct agonists without NPY, counter-screen for NPY-Y1 potentiator project, cell-based, fluorescence (AID 1698).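 Note: 0% = DMSO with isoproterenol and 100% = 40 nM NPY maximal response; agonism lowers cAMP so well fluorescence drops in active wells.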 The settings on record: HEK293 Y2-CNGC, membrane potential fluorescence, agonist mode; at 3.6 µM; hits give high values. A general note: The purpose of a counterscreen is to sort out artefacts and off-target activity.
Neuropeptide Y receptor type 2 (Homo sapiens), sequence (P49146 whole entry, looked up): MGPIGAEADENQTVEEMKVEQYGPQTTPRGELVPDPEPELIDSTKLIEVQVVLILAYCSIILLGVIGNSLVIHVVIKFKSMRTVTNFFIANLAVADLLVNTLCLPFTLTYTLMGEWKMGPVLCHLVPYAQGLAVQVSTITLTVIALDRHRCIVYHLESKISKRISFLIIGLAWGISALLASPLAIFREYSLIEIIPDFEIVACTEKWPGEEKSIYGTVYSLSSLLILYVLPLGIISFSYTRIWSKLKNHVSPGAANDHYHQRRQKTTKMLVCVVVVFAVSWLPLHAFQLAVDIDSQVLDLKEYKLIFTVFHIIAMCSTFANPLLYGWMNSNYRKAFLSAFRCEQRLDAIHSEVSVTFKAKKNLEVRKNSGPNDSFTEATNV

For the compound `CSC1=NP(=S)(SC)N(C)c2nc3n(c21)CCC3` (configuration not stated), the activation is 5.24%. The result for `Cc1nn(Cc2ccccc2Cl)c(Cl)c1C(=O)OC(C(=O)NC(N)=O)C(C)C` (configuration not stated) reads 31.5% (active).
